Laboratory results: PubChem BioAssay AID624390 (National Center for Advancing Translational Sciences (NCATS), 2012)
Activity calls are given as the source filed them. Calls follow the shape of the dose curve; as a rule, active = well fitted curve in the direction sought with a large enough effect; inactive = no such curve, though single readings can be large or run the other way.

target: Pyruvate kinase PKLR (Homo sapiens) (UniProt P30613); assay: qHTS for Activators of Human Muscle Isoform Pyruvate Kinase: Extended Characterization against Liver Pyruvate Kinase Probe 2; details: purified hPK-L, ATP production, Kinase-Glo luminescence; series mostly up to 57.7 µM; activity change, positive = activation: at the top concentration
Protocol: Human pyruvate kinase liver (hPK-L) enzyme was supplied as a highly purified (>95% pure) preparation from Harvard Medical School and assayed for its ability to generate ATP from ADP using phosphoenolpyruvate (PEP) as a substrate. ATP generation was detected in a coupled reaction by luciferase-mediated luminescence, an ATP-dependent process. Pyruvate kinase substrates, PEP and ADP, were present in the assay at Km and approximately 10-fold below Km respectively. The enzyme was assayed at an intermediate level of activity to screen for both inhibitors and activators. NIH Chemical Genomics Center [NCGC] NIH Molecular Libraries Probe Centers Network [MLPCN] MLPCN Grant: MH085679 Assay Submitter (PI): Matthew G. Vander Heiden, Harvard Medical School
Three uL of substrate mix (at r.t.) in assay buffer (50 mM Imidazole pH7.2, 50 mM KCl, 7 mM MgCl2, 0.01% Tween 20, 0.05% BSA) was dispensed into white solid bottom 1,536 well microtiter plates so that the final concentrations of substrates in the assay were 0.1 mM ADP and 0.5 mM PEP. 23 nL of compound were delivered by a pin tool and 1 uL of enzyme mix (final concentration of 0.1 nM) in assay buffer (4 degree Celsius) was added. Plates were incubated at room temperature for 1 hour. Two uL of detection mix (Kinase-Glo, Promega; at 4 degree Celsius protected from light) was added and luminescence read by a ViewLux (Perkin Elmer) at 1 second exposure/plate. Data were normalized to the uninhibited (row 31). Additionally, a no enzyme and 5-fold enzyme control was dispensed in row 32, split equally between the two conditions.

Pyruvate kinase PKLR (Homo sapiens), sequence (P30613 whole entry, looked up, canonical isoform): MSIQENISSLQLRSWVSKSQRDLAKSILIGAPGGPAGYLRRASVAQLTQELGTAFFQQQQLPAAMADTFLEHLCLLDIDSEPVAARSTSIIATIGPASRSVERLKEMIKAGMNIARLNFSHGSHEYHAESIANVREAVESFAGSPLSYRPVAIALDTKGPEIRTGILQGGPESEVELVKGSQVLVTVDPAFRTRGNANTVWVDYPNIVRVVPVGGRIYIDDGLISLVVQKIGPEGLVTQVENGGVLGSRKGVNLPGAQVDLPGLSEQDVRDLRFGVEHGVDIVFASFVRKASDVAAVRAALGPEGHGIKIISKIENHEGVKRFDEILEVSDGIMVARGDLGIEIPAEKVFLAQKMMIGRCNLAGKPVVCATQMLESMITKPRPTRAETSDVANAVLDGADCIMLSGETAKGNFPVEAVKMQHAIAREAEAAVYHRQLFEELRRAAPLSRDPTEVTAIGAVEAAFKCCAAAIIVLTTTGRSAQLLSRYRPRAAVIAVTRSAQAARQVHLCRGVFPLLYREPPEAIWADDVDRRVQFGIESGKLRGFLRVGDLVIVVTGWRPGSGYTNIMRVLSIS

Activity change, positive = activation, inactive:
COc1cccc(Cn2ncc3c4sc(S(C)=O)cc4n(C)c3c2=O)c1 (centres undefined) -7.39%
O=S(=O)(c1ccc2c(c1)OCCO2)N1CCN(S(=O)(=O)c2c(F)cccc2F)CC1 -0.557%
Nc1cccc(S(=O)(=O)N2CCCN(S(=O)(=O)c3ccc4c(c3)OCCO4)CC2)c1 10.9%
Cc1ccc(NS(=O)(=O)c2ccc3c(c2)CCC(=O)N3)cc1C -1.46%
